Measurements from PubChem BioAssay (NCI).
Where “and” joins values, the source holds several entries; their conditions need not be identical. Equal values may be shown once. Compounds without any hit were thinned out: in the full panel of roughly 79,000, 15% have a hit. Cut-off read from the data, not from the text of the source: active = growth inhibition above about 70%; inactive = the rest. Where a SMILES comes first, the peptide text is derived from it. The star is where a group is joined. Boc = CC(C)(C)OC(=O)*

Legend:
[1] = NCI Yeast Anticancer Drug Screen. Data for the rad50 strain (AID 155);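 note: 0% = growth of vehicle-only cultures of the same strain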; settings: S. cerevisiae rad50 strain growth inhibition; at 50.0 µM; stronger effect = higher value
How it was run: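 DNA repair mutant yeast, compound exposure, growth read-out; inhibition is taken relative to vehicle.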

[2] = NCI Yeast Anticancer Drug Screen. Data for the mec2-1 strain (AID 157); settings: S. cerevisiae mec2-1 strain, at 50.0 µM, stronger effect = higher value
How it was run: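 Strain: mec2-1 (DNA repair/cell cycle alteration). Compound exposure, then growth measured; inhibition expressed relative to vehicle.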

[3] = NCI Yeast Anticancer Drug Screen. Data for the sgs1 mgt1 strain (AID 161);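 note: 0% = growth of cultures given vehicle only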; settings: S. cerevisiae sgs1 mgt1 strain, at 50.0 µM, stronger effect = higher value
How it was run: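 Genetically altered yeast, compound exposure, growth inhibition relative to vehicle.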

[4] = NCI Yeast Anticancer Drug Screen. Data for the cln2 rad14 strain (AID 165);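 note: 0% = growth equal to vehicle treated cultures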; settings: S. cerevisiae cln2 rad14 strain, at 50.0 µM, stronger effect = higher value
How it was run: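 Compounds are applied to the cln2 rad14 yeast strain, and growth is then compared with that of vehicle-treated cultures to give inhibition.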

[5] = NCI Yeast Anticancer Drug Screen. Data for the bub3 strain (AID 167); settings: S. cerevisiae bub3 mutant strain, at 50.0 µM, stronger effect = higher value
How it was run: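 In this screen, a yeast mutant lacking normal mitotic checkpoint function is challenged with compound. Relative growth versus vehicle gives the inhibition value.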

[6] = NCI Yeast Anticancer Drug Screen. Data for the mlh1 rad18 strain (AID 175); settings: S. cerevisiae mlh1 rad18 strain growth inhibition; at 50.0 µM; stronger effect = higher value
How it was run: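 Read-out is yeast growth inhibition, calculated against vehicle-only controls. The compound was applied to a strain engineered with DNA damage repair alterations.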

Measured: growth inhibition

CN(C)CC1CC(=O)C(CN(C)C)CC1=O (stereo unspecified)
inactive: [1] 7.35% and -5.3% | [2] 1.85% and -5.7% | [3] -10.1% and -21.7% | [4] 4% and -37.1% | [5] -7.45% and -15.6% | [6] 18.6% and -8.8%

O=C1CC(=P(c2ccccc2)(c2ccccc2)c2ccccc2)C(=O)N1c1ccccc1
inactive: [1] -24.2% and 22.2% | [2] -15.6% and -12% | [3] -7.95% and 42.8% | [4] 5.05% and 33.2% | [5] -9.45% and 10.2% | [6] -12.8% and 21.6%

CC(C)(C)c1cc([N+](C)(C)C)cc(C(C)(C)C)n1
inactive: [1] 1.6% and 19.6% | [2] -5.3% and 8.25% | [3] 1.05% and 14.8% | [4] 2.3% and -16.7% | [5] 20.6% and -2.05% | [6] 6.3% and -5.55%

Nc1ccc(S(=O)(=O)Nc2cnc3ccccc3n2)cc1
inactive: [1] -11.1% and -2.05% | [2] -1.95% and -1.25% | [3] 2.25% and -5.9% | [4] -20.2% and -30.1% | [5] -11.2% and -10.6% | [6] -4.45% and -6.45%

Cc1c(C)[n+](=O)c2ccccc2n1[O-]
inactive: [1] 15.9% and 7.2% | [2] -19.1% and -4% | [3] -7.6% and 3.5% | [4] -20.6% and -2.05% | [5] -18.1% and -3.6% | [6] 5.4% and 5.85%

Cc1ccc(CCO)cc1
inactive: [1] 2.3% and 2.65% | [2] 0.95% and 2.6% | [3] 6.95% and -28.1% | [4] 0.5% and -47.2% | [5] -4.9% and -6.4% | [6] -2.75% and 0.35%

O=C(O)C1CC[N-]CC1.O=C(O)C1CC[N-]CC1.[Cl][Pt+2][Cl]
inactive: [1] 14.8% and -3.75% | [2] 13.6% and -0.6% | [3] 24.4% and -1.25% | [4] -5.25% and -42.3% | [5] -5.8% and -2.85% | [6] 17.5% and 5.45%

O=C(NC(=O)c1ccccc1)NC(=O)c1ccccc1
inactive: [1] -2.6% and -1.25% | [2] -10% and -14.1% | [3] -3.35% and 1.1% | [4] 7.8% and -17.6% | [5] 8.35% and -6.25% | [6] -3.65% and -45.1%

CC(=O)OCC(OC(C)=O)C(OC(C)=O)C(OC(C)=O)C(COC(=O)c1ccccc1)OC(=O)c1ccccc1 (stereo unspecified)
inactive: [1] 4.35% and 18.9% | [2] -3.75% and 5.75% | [3] -10.6% and -4.1% | [4] -21.1% and 3.7% | [5] 4.35% and -0.35% | [6] 2.15% and 10.3%

N#CC1OC1c1cccc[n+]1[O-] (stereo unspecified)
inactive: [1] 9.05% and 4.6% | [2] -7.8% and -3.3% | [3] 0.85% and -8.7% | [4] -45.9% and -29.5% | [5] -11.7% and -13.9% | [6] -3.15% and 8.5%

COC1OC(COC(=O)c2ccccc2)C(OC(=O)c2ccccc2)C1OC(=O)c1ccccc1 (stereo unspecified)
inactive: [1] -15.4% and 7.8% | [2] -2.5% and -10.2% | [3] -3.65% and -3.95% | [4] -28.1% and -21.9% | [5] 15.9% and -0.85% | [6] 9% and 4.6%

NCCCNCCSSC/C=C\CSSCCNCCCN
inactive: [1] 1.9% and -5.5% | [2] -15.6% and -4.85% | [3] 1.8% and -15.3% | [4] 1.15% and -16.8% | [5] 7.85% and -2.3% | [6] 11.3% and 1.45%

NCC1CCC(CN)CC1 (stereo unspecified)
inactive: [1] -23.9% and -37.9% | [2] -40.7% and -33.4% | [3] -17.6% and -24.7% | [4] -5.15% and 12.1% | [5] -28.9% and -25.8% | [6] -19.9% and -7.3%

O=C(O)/C=C/c1c2ccc(=O)cc-2oc2cc(O)ccc12
inactive: [1] -9.9% and 0.5% | [2] -21.8% and 29.6% | [3] 15.1% and 17.6% | [4] 21.2% and 7.05% | [5] -8.15% and 17.1% | [6] 4.65% and -5.95%

COC(=O)C(C)NC(=O)C(CCSC)NC(=O)C(Cc1ccccc1)NC(=O)OC(C)(C)C (stereo not drawn) (Boc-Phe-Met-Ala-OMe; configuration not given here)
inactive: [1] -7.05% and 1.75% | [2] -15.3% and 1.15% | [3] 2.4% and 6.3% | [4] 5.05% and 10.7% | [5] 0.15% and -11.9% | [6] 12.4% and -70.9%

O=S(=O)(O)CCO
inactive: [1] 13.6% and -1.9% | [2] -8.35% and -8.7% | [3] 20.7% and 9.75% | [4] 19.1% and 16.2% | [5] 0.3% and -3.5% | [6] 2.25% and 28%

CC/C(=N/NC(N)=O)C1=CCCCC1
inactive: [1] -5.6% and 3.4% | [2] -3.7% and -0.85% | [3] -1.5% and -15.2% | [4] -35.5% and -33.9% | [5] -15.2% and -9.7% | [6] -0.4% and -14.7%

CC(=O)OCC1OC(n2c(=S)n(-c3ccccc3)c(=O)c3cc(Br)ccc32)C(OC(C)=O)C(OC(C)=O)C1OC(C)=O (stereo unspecified)
inactive: [1] 4.85% and -36.2% | [2] -1.9% and -27.9% | [3] 1.4% and -26.9% | [4] 5.25% and 15.2% | [5] -14.6% and -0.3% | [6] 12.5% and -19.2%

CC(=O)Nc1cc(NC(C)=O)c2ccccc2c1O
inactive: [1] -2.65% and 4.1% | [2] 22% and 5.85% | [3] 13.2% and 8% | [4] 6.05% and 25.1% | [5] 18.9% and 14.3% | [6] 2.7% and 6.75%

OC/C=C/c1ccccc1
inactive: [1] 5.7% and 14.7% | [2] 6.7% and -3.15% | [3] 12.1% and -16.6% | [4] 10.1% and -2.55% | [5] 2.65% and 12.1% | [6] 14.7% and -8.85%

CCC(=O)Oc1cc(C)ccc1C(C)(C)C
inactive: [1] 1.4% and -18.1% | [2] 0.8% and -19.4% | [3] 1.45% and -12% | [4] -3.7% and -1.5% | [5] -0.3% and -13.2% | [6] -3.6% and -5.85%
